Measurements: PubChem BioAssay (Tox21)
A number with no mark means an inactive call. The source made the active and inactive calls. The call rests on the fitted dose curve; in most records, active means well fitted curve in the direction sought with a large enough effect in the repeat runs; inconclusive means weak or mixed curves; inactive means flat fitted curve, though single readings scatter. Positions of bridges follow the written chain, without caps; N, C: chain ends. Non-standard residues stand in square brackets, D forms with d. Residues, ends and D or L forms follow the SMILES beside them. *: point of attachment. X2 = CC[C@H](C)CCCCC(=O)*; Orn = NCCC[C@H](N)C(=O)O; Dab = NCC[C@H](N)C(=O)O; Mpa = O=C(O)CCS

assay: qHTS assay to test for compound auto fluorescence at 535 nm (green) in HEK293 cells (AID 720680); conditions: green autofluorescence 485/535 nm; series mostly up to 46 µM; fluorescence, % of fluorescein: at the top concentration
Excerpt: U.S. Tox21 Program National Center for Advancing Translational Sciences [NCATS] NIH Chemical Genomics Center [NCGC] U.S. Environmental Protection Agency [EPA] National Institutes of Environmental Health Sciences [NIEHS] National Toxicology Program [NTP] U.S. Food and Drug Administration [FDA] Tox21 Assay Overview: Compound auto fluorescence often interferes with screening of the compound library against various biological targets and signaling pathways. Some of these compounds may have fluorophoric properties. Such properties may interfere with the assay outputs resulting in false positives and/or negatives. To decrease such complications and ensure the compound activities are relevant in terms of biological response, the Tox21 10K compound library was screened for auto fluorescence. From the fluorophores used as reporter signals in our screening assays, the auto fluorescence equivalencies of compounds against three fluorophores have been evaluated: Triamterene, Fluorescein and Rose Bengal sodium for blue, green and red fluorescence, respectively. The fluorescence intensities were measured using Excitation/Emission wavelengths at 405/460nm, 485/535nm and 540/590nm for blue, green and red labels, respectively. This assay includes the green fluorescence data.
Tox21 Assay Protocol Summary: 2,000 HEK293 cells in 5 uL of culture medium containing 10% dialyzed FBS per well were dispensed into black wall/clear bottom 1536-well plates using a Multidrop Combi Dispenser (Thermo Scientific). The assay plates were incubated for 4-5 hr at 37C to allow cell attachment to the well bottom, followed by the transfer of 23 nL compound or DMSO vehicle by a pintool work station (Kalypsys, San Diego, CA). After the assay plates were incubated overnight at 37C and 5% CO2, fluorescence intensities in the assay plates were measured by an Envision (PerkinElmer, Shelton, CT) plate reader using three labels for measuring blue, green and red fluorescence at […] 460, 535 and 590nm respectively.
On the % scale 0 is the no-effect control and ±100 the full control effect.

Structure (SMILES) | fluorescence, % of fluorescein | Potency
[O]=[Bi][O]C(=O)[O][Bi]=[O] | 0.227% | –
CCOc1ccc(C[C@H]2NC(=O)CCSSC[C@@H](C(=O)N3CCC[C@H]3C(=O)N[C@@H](CCCN)C(=O)NCC(N)=O)NC(=O)[C@H](CC(N)=O)NC(=O)[C@H]([C@@H](C)O)NC(=O)[C@H]([C@@H](C)CC)NC2=O)cc1 ([Mpa][dY](Et)ITNCP[Orn]G-NH2; disulfide 1-6) | -0.0087% | –
CN1C(=O)CN2CCc3ccccc3C2c2cc(Cl)ccc21 (stereo not given) | -0.0195% | –
CC(CN1c2ccccc2Sc2cccnc21)N(C)C (stereo not given) | 0.0028% | –
CC[C@H](C)CCCCC(=O)N[C@@H](CCN)C(=O)N[C@H](C(=O)N[C@@H](CCN)C(=O)N[C@H]1CCNC(=O)[C@@H]([C@H](C)O)NC(=O)[C@H](CCN)NC(=O)[C@H](CCN)NC(=O)[C@H](CC(C)C)NC(=O)[C@@H](CC(C)C)NC(=O)[C@H](CCN)NC1=O)[C@@H](C)O (X2-[Dab]T[Dab][Dab][Dab][dL]L[Dab][Dab][dT]; lactam 4-C) | -0.0233% [at 18.6 µM] | –
CCCCCCCCCCCCCCCCOCCOCCOCCOCCOCCOCCOCCOCCOCCOCCOCCOCCOCCOCCOCCOCCOCCOCCOCCOCCO | -0.216% | –
C=C1C(=C/C=C2\CCC[C@]3(C)[C@@H]([C@H](C)CCCC(C)(C)O)CC[C@@H]23)C[C@@H](O)C[C@@H]1O | 0.0395% | –
c1ccc2c(c1)Sc1ccccc1N2CCN1CCCC1 | -0.0551% | –
CCCCC(C)(O)C/C=C/[C@H]1[C@H](O)CC(=O)[C@@H]1CCCCCCC(=O)OC (stereo not given in full) | -0.0337% | –
COc1ccc(C2NC(=S)N3C(c4ccc(OC)c(OC)c4)NC(=S)N23)cc1OC (stereo not given) | -0.127% | –
O=C(O)c1cccc(/C=C2/C[C@@H]3[C@@H](/C=C/[C@@H](O)C4CCCCC4)[C@H](O)C[C@@H]3O2)c1 | -0.0831% | –
CC1(C)C2CC[C@]3(C)[C@H](C(=O)C=C4[C@@H]5C[C@@](C)(C(=O)O)CC[C@]5(C)CC[C@]43C)[C@@]2(C)CC[C@@H]1O[C@H]1O[C@H](C(=O)O)[C@@H](O)[C@H](O)[C@H]1O[C@@H]1O[C@H](C(=O)O)[C@@H](O)[C@H](O)[C@H]1O (stereo not given in full) | -0.0169% | –
CCOC(=O)[C@@H](N)CS | -0.0089% | –
NNc1nnc(Cc2ccncc2)c2ccccc12 | -0.0282% | –
O=C(O[C@H]1CN2CCC1CC2)N1CCc2ccccc2[C@@H]1c1ccccc1 | -0.0234% | –
C#C[C@]1(OC(C)=O)CC[C@H]2[C@@H]3CCC4=CC(=O)CC[C@@H]4[C@H]3CC[C@@]21C | -0.265% | –
CCOC(=O)C1=C(COCCN)NC(C)=C(C(=O)OC)C1c1ccccc1Cl (stereo not given) | – | inactive
N=C(N)c1ccc(OCCCOc2ccc(C(=N)N)cc2Br)c(Br)c1 | 0.143% | –
CC1CC(OC(=O)C(O)c2ccccc2)CC(C)(C)C1 (stereo not given) | 0.0782% | –
CN(C(=O)CO)c1c(I)c(C(=O)NCC(O)CO)c(I)c(C(=O)NCC(O)CO)c1I (stereo not given) | 0.0011% | –

Structure (SMILES) | fluorescence, % of fluorescein | Potency
CCCCC(=O)O[C@H]1CC[C@H]2[C@@H]3CCc4cc(O)ccc4[C@H]3CC[C@]12C | -0.0052% | –
NC(=O)OC[C@@H]1[C@H](NC(=O)/C(=N\OCC(=O)O)c2csc(N)n2)C(=O)N1S(=O)(=O)O | -0.212% | –
C=C1c2c(Cl)ccc(O)c2C(O)=C2C(=O)[C@]3(O)C(O)=C(C(N)=O)C(=O)[C@@H](N(C)C)[C@@H]3[C@@H](O)[C@H]12 | 0.0753% [at 18.6 µM] | –
CO/N=C(\C(=O)N[C@@H]1C(=O)N2C(C(=O)O)=C(CSc3nnnn3C)CS[C@H]12)c1csc(N)n1 | -0.018% | –
CC(=O)O[C@H]1C[C@@H]2CC[C@@H]3[C@H](CC[C@@]4(C)[C@H]3C[C@H](N3CC[N+](C)(C)CC3)[C@@H]4OC(C)=O)[C@@]2(C)C[C@@H]1N1CC[N+](C)(C)CC1 | 0.107% | –
CC(C)(CO)[C@@H](O)C(=O)NCCC(=O)NCCSSCCNC(=O)CCNC(=O)[C@H](O)C(C)(C)CO | 0.109% | –
CCN(CC)CCCC(C)Nc1cc(/C=C/c2ccccc2Cl)nc2cc(Cl)ccc12 (stereo not given) | 0.0912% | –
C[C@]12CC[C@@H]3c4ccc(OC(=O)c5ccccc5)cc4CC[C@H]3[C@@H]1CC[C@@H]2O | 0.0317% | –
O=C[C@H](O)[C@@H](O)[C@H](O[C@H]1O[C@H](CO)[C@@H](O[C@H]2O[C@H](CO)[C@@H](O)[C@H](O)[C@H]2O)[C@H](O)[C@H]1O)[C@H](O)CO | 0.0938% | –
CCOC(=O)Oc1c(OC)cc(C(=O)O[C@@H]2C[C@@H]3CN4CCc5c([nH]c6cc(OC)ccc56)[C@H]4C[C@@H]3[C@H](C(=O)OC)[C@H]2OC)cc1OC | 0.155% [at 18.6 µM] | –
O=C(O)COc1ccc(CCNS(=O)(=O)c2ccccc2)s1 | 0.12% | –
CCc1ccc(S(=O)(=O)O)cc1 | -0.139% | –
CC[C@H](CC[C@@H](C)[C@H]1CC[C@H]2[C@@H]3CC=C4C[C@@H](O)CC[C@]4(C)[C@H]3CC[C@]12C)C(C)C | 0.147% | –
Cn1c(O)c(N=NC(N)=S)c2ccccc21 | -0.315% | –
C=C1CC[C@H](O)CC1=C/C=C1\CCC[C@]2(C)[C@@H]([C@H](C)CCCC(C)(C)O)CC[C@@H]12 | 0.189% | –
CC(Oc1ccccc1)C(=O)N[C@@H]1C(=O)N2[C@@H]1SC(C)(C)[C@@H]2C(=O)O (stereo not given in full) | -0.069% [at 18.6 µM] | –
NS(=O)(=O)c1cc2c(cc1Cl)NC(Cc1ccccc1)NS2(=O)=O (stereo not given) | -0.0114% | –
CSc1nc2cc(Oc3cccc(Cl)c3Cl)c(Cl)cc2[nH]1 | 0.0512% | –
C[C@H](N)C(=O)N[C@@H](C)P(=O)(O)O | 0.0173% | –
CCC(CN)CC(C)CCNCC(O)CNCC(C)CC(CC)CN (stereo not given) | -0.106% | –
